# Hits are enriched below; roughly 3.4% of the tested compounds scored in any of these assays.
# pPAFAH FP inh: pPAFAH enzyme inhibitors, primary screen, biochemical, fluorescence polarization, human. recombinant pPAFAH, FP-rhodamine probe fluorescence polarization. inhibition, % at 3.39 µM. 330,000 compounds, 1.5% hits;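 active = inhibition above the mean inhibition across the screen plus 3 SD, cut at about 25% in these data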;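 note: inhibitors block binding of the rhodamine activity-based probe so polarization drops; 0% = enzyme with DMSO and 100% = wells lacking pPAFAH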
# Target sequence (Q13093 whole entry, looked up): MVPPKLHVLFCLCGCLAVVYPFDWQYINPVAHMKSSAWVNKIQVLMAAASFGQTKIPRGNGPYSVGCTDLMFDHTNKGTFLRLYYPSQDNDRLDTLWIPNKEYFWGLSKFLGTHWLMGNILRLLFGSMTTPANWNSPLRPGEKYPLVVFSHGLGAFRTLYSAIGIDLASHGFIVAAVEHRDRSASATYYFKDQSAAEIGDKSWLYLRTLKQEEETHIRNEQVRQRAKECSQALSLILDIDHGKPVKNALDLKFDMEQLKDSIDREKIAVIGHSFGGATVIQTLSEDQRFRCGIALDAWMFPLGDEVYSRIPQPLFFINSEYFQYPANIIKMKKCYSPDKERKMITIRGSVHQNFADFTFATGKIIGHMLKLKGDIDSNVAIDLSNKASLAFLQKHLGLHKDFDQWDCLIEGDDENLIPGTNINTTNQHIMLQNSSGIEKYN
# PAFAH1B2 FP inh: PAFAH1B2 enzyme inhibitors, primary screen, biochemical, fluorescence polarization, human. Platelet-activating factor acetylhydrolase IB subunit alpha2 (Homo sapiens), P68402. recombinant PAFAH1B2, FP-rhodamine activity probe. inhibition, % at 3.39 µM. 340,000 compounds, 1.2% hits. AID 492953, 2010;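 active = inhibition above the mean of all tested compounds plus 3 SD, cut at about 24% in these data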;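 note: 0% = enzyme with DMSO and 100% = wells lacking PAFAH1B2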
# PP1 counter: PP1-alpha phosphatase inhibitors, primary screen, counter-screen for PP5 inhibitor project, biochemical, fluorescence, OMFP substrate, single point; Serine/threonine-protein phosphatase PP1-alpha catalytic subunit (Homo sapiens), P62136; purified PP1alpha; inhibition, % at 6.7 µM; 320,000 compounds, 0.9% hits;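 active = inhibition above the mean inhibition of all tested compounds plus 3 SD, computed separately for each screening campaign, cut at about 15% in these data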
# PAFAH2 FP inh: PAFAH2 enzyme inhibitors, primary screen, biochemical, fluorescence polarization, human; recombinant PAFAH2, FP-rhodamine activity probe; inhibition, % at 3.39 µM; Platelet-activating factor acetylhydrolase 2, cytoplasmic (Homo sapiens), Q99487; 340,000 compounds, 0.99% hits;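 active = inhibition above the mean over all tested compounds plus 3 SD, cut at about 30% in these data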;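 note: inhibitors block probe labeling of enzyme so polarization drops; 0% = enzyme with DMSO and 100% = wells lacking PAFAH2 protein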
# PP5 inh: PP5 phosphatase inhibitors, primary screen, biochemical, fluorescence; purified PP5c, OMFP substrate fluorescence; inhibition, % at 6.7 µM; 320,000 compounds, 0.18% hits;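 active = inhibition above the campaign's mean inhibition across all tested compounds plus 3 SD, cut at about 9.5% in these data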;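 note: 0% = DMSO only and 100% = 100 µM cantharidin control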
# PAFAH1B3 inh: PAFAH1B3 enzyme inhibitors, primary screen, biochemical, fluorescence polarization, human; Platelet-activating factor acetylhydrolase IB subunit alpha1 (Homo sapiens), Q15102; recombinant PAFAH1B3, FP-rhodamine probe; inhibition, % at 3.39 µM; 340,000 compounds, 0.28% hits; AID 492972, 2010;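 active = inhibition above the screen-wide average of all tested compounds plus 3 SD, cut at about 25% in these data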;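 note: 0% = enzyme with DMSO only and 100% = wells lacking PAFAH1B3 protein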
# Target sequence (Q15102 whole entry, looked up): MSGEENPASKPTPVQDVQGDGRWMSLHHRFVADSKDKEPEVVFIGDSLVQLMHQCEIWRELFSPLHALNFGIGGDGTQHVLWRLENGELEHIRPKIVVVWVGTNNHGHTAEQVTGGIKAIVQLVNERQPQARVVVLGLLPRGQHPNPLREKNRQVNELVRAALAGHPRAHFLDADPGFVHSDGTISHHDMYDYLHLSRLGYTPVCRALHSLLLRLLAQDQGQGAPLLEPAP
# PP5 inh confirm: PP5 phosphatase inhibitors, confirmation, biochemical, fluorescence, human; shares compounds with PP5 inh; Purified PP5, fluorogenic phosphatase substrate; inhibition, % at 6.7 µM; 460 compounds, 22% hits; in the data active = inhibition above about 9.5%
# PP1 inh counter: PP1 phosphatase inhibitors, counter-screen for PP5 inhibitor project, biochemical, fluorescence, triplicate. PP1 enzyme, fluorescent phosphatase substrate. inhibition, % at 6.7 µM. 460 compounds, 4% hits. AID 2355, 2010. shares compounds with PP5 inh; in the data active = inhibition above about 16%
# An asterisk follows results filed as active; / = no result given.
SMILES,pPAFAH FP inh,PAFAH1B2 FP inh,PP1 counter,PAFAH2 FP inh,PP5 inh,PAFAH1B3 inh,PP5 inh confirm,PP1 inh counter
CCOC(=O)c1c(-n2c(C)cc(C=O)c2C)sc2c1CCCC2,8.6,6.5,-0.4,-6.4,1.2,7.0,/,/
Cc1ccccc1NC1=C/C(=N\S(=O)(=O)c2cccs2)c2ccccc2C1=O,20.9,24.6*,2.1,40.4*,14.8*,64.3*,51.2*,3.9
CC(C)OC(=O)c1cc(NC(=O)C2C3C=CC(O3)C2C(=O)O)cc(C(=O)OC(C)C)c1 (stereo not drawn),5.8,-3.8,8.2,-4.3,30.6*,-7.1,-3.6,3.4
CCCSc1nsc(NC(=O)Nc2ccc(F)cc2F)n1,-3.3,-2.1,6.7,-4.2,10.1*,-0.9,-1.6,0.8
Cc1nc(N2CCOCC2)c2cc(-c3ccccc3)sc2n1,3.6,5.3,1.6,0.2,0.2,-1.5,/,/
CCOC(=O)CNC(=O)c1cc(C)oc1C,8.3,/,-2.3,/,14.2*,/,-0.2,-1.3
COc1cccc(NC(=O)C2C3C=CC(O3)C2C(=O)O)c1 (stereo not drawn),6.2,1.4,5.1,7.3,24.1*,2.5,2.2,17.7*
Cc1ccc(C(=O)COC(=O)CN2C(=O)C3C4C=CC(C4)C3C2=O)cc1[N+](=O)[O-] (stereo not drawn),0.5,2.6,1.1,7.8,2.6,6.0,/,/
COc1ccccc1CC(=O)NCc1ccc2c(c1)OCO2,-0.4,-2.5,-0.8,0.9,3.2,4.8,/,/
Nc1c(C(=O)NCc2ccc3c(c2)OCO3)c2nc3ccccc3nc2n1CCCN1CCOCC1,24.1,0.7,4.2,3.8,9.7*,13.8,13.3*,4.1
CCCNC(=O)Cn1nc(C)n2c(cc3cc(F)ccc32)c1=O,/,2.2,/,-3.4,/,8.5,/,/
O=C(CSc1n[nH]c(-c2ccncc2)n1)Nc1ccc(F)cc1,1.3,-0.2,-4.4,9.7,-0.7,-1.8,/,/
NS(=O)(=O)c1ccc(Nc2nc3ccccc3nc2NS(=O)(=O)c2cccc([N+](=O)[O-])c2)cc1,30.7*,13.1,7.2,4.3,10.9*,16.8,6.5,13.5
CCC(=O)Nc1cccc(NC(=O)CSc2nnc(-c3ccc(NS(C)(=O)=O)cc3)n2CC)c1,4.3,1.6,2.4,-1.9,9.7*,3.8,-4.2,-5.0
CN1CCC(NC(=O)Nc2ccc(Br)cc2)CC1,3.1,3.2,-3.5,-7.6,12.9*,3.1,-4.1,-4.6
O=C(O)C1C2C=CC(O2)C1C(=O)Nc1ccc2c(c1)OCCO2 (stereo not drawn),1.8,/,6.8,/,15.3*,/,0.8,10.1
COc1ccc(C)cc1Nc1n[n+](-c2ccccc2)c(-c2ccc(OC)c(OC)c2OC)s1,10.3,-0.8,-1.6,5.5,1.7,11.4,/,/
CCCCCCc1ccc(N2C[C@H](CCCCC)[C@@H](CC(=O)NCc3ccc(OC)cc3)C2=O)cc1,-0.5,0.9,5.5,-6.5,2.4,6.4,/,/
CC(=O)C1=C(c2ccc(Br)cc2)C(=O)c2ccccc2C1=O,13.6,2.0,7.7,10.3,11.1*,-4.2,10.4*,4.7
CCCc1cc2c(cc1NS(=O)(=O)c1ccc(CCNC(C)=O)cc1)OCO2,-4.8,5.0,-6.5,8.5,10.7*,10.2,-5.4,-4.7
O=C(Nc1cccc2ccccc12)c1ccc([N+](=O)[O-])o1,5.2,-5.2,-0.5,3.9,0.9,4.7,/,/
CCc1nnc(NC(=O)CSc2nccn2-c2cccc(C)c2C)s1,0.7,-0.3,-0.6,4.5,3.9,-4.6,/,/
CCOc1ccccc1NC(=O)Nc1ccc(OC)nc1,/,-1.4,/,-1.3,/,7.0,/,/
COC(=O)C(NC(C)=O)(Nc1ccccn1)C(F)(F)F (stereo not drawn),-0.9,1.6,-1.1,-1.2,1.9,-4.8,/,/
COCCN1C=C2C(=O)C(C)(OC(=O)CCC(=O)OC)C(=O)C(Br)=C2C=C1c1ccc(OC)cc1 (stereo not drawn),9.2,12.7,6.8,0.9,8.9,7.6,/,/
SMILES,pPAFAH FP inh,PAFAH1B2 FP inh,PP1 counter,PAFAH2 FP inh,PP5 inh,PAFAH1B3 inh,PP5 inh confirm,PP1 inh counter
Cc1cc(C)c(S(=O)(=O)/N=C2/C=C(Sc3ncn[nH]3)C(=O)c3ccccc32)cc1C,10.1,71.8*,-0.1,47.4*,11.4*,48.6*,32.4*,11.8
COCC(C)n1c(-c2ccc3c(c2)NC(=O)CO3)csc1=Nc1ccc(OC(F)F)cc1 (stereo not drawn),0.3,7.4,2.8,3.8,12.2*,2.5,1.7,2.6
CCCOC(=O)c1ccc(NC(=O)C2C3C=CC(O3)C2C(=O)O)cc1 (stereo not drawn),2.4,0.9,0.8,13.9,20.6*,11.4,-0.3,-0.2
COCCNC(=O)/C(C#N)=C/c1cccs1,5.5,6.2,-4.2,-1.8,0.3,-1.2,/,/
Cc1cc(C(=O)CSc2nc3ccccc3c(=O)[nH]2)c(C)n1CC1CCCO1 (stereo not drawn),0.7,-0.9,0.3,1.9,14.6*,5.6,-3.7,-2.0
CCOC(=O)Nc1nc(-c2ccc(F)cc2F)cs1,-1.4,3.7,2.0,1.5,1.1,4.0,/,/
O=C(COC(=O)c1ccc2ccccc2c1O)NCc1ccccc1,1.9,1.4,6.0,3.8,0.2,6.9,/,/
CC1=NN(c2ccccc2)C(=O)/C1=C/C=C/C=C/N(C)C,9.2,-28.5,3.4,-52.7,10.4*,-38.9,13.9*,12.1
O=C1OCCC1Sc1nnc(-c2cccc(Br)c2)o1 (stereo not drawn),3.8,1.2,-3.6,-2.0,12.2*,-5.7,-3.4,-3.4
Nc1ccc(Cc2nc3c(ccc4ccccc43)[nH]2)cc1,14.1,2.5,-4.1,3.7,1.9,0.9,/,/
CCCOC(=O)c1ccc(Oc2c(-c3ccc(O)cc3O)n[nH]c2C)cc1,19.5,-6.8,1.5,-10.1,16.1*,8.9,3.5,6.4
O=[N+]([O-])c1cc(C(F)(F)F)ccc1NCCCCNS(=O)(=O)c1ccc2ccccc2c1,-5.8,14.7,7.0,-13.0,6.2,7.3,/,/

# Assay outcomes from PubChem BioAssay.
